# Experimental data reported in ChEMBL document CHEMBL2218924, “A broad activity screen in support of a chemogenomic map for kinase signalling research and drug discovery” (Biochem J, 2013).
# How the values were obtained:
# [1] = target: T1, Ephrin type-B receptor 1 (Homo sapiens) (UniProt P54762); conditions: at 10 µM
# T1 sequence (whole entry): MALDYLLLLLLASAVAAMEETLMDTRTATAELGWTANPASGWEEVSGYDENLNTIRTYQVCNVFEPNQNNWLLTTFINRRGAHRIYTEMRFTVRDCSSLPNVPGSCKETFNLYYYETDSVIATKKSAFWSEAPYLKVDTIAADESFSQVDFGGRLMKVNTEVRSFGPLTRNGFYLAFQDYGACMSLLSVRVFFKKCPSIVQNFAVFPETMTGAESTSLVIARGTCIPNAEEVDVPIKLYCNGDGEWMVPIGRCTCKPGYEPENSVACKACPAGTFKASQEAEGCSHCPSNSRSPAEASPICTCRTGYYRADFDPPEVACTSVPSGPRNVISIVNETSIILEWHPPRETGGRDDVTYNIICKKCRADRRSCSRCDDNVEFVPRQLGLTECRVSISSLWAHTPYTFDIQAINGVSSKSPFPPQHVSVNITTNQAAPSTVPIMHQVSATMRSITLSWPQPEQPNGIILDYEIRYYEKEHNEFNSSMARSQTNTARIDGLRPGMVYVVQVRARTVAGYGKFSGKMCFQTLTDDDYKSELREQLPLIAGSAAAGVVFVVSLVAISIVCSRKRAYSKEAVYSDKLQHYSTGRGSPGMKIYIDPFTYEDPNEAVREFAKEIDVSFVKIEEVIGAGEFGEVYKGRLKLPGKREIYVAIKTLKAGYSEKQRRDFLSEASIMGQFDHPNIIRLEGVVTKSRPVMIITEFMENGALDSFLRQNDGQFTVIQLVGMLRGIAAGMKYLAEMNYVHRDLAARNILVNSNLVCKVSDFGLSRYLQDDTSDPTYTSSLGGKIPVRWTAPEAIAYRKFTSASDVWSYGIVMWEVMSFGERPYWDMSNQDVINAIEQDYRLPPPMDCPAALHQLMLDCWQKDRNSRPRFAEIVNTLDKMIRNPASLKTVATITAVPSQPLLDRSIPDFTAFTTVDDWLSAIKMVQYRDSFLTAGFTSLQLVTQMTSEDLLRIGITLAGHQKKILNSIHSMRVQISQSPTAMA
# [2] = target: T2, Ephrin type-B receptor 2 (Homo sapiens) (UniProt P29323); conditions: at 1 µM
# T2 sequence (whole entry): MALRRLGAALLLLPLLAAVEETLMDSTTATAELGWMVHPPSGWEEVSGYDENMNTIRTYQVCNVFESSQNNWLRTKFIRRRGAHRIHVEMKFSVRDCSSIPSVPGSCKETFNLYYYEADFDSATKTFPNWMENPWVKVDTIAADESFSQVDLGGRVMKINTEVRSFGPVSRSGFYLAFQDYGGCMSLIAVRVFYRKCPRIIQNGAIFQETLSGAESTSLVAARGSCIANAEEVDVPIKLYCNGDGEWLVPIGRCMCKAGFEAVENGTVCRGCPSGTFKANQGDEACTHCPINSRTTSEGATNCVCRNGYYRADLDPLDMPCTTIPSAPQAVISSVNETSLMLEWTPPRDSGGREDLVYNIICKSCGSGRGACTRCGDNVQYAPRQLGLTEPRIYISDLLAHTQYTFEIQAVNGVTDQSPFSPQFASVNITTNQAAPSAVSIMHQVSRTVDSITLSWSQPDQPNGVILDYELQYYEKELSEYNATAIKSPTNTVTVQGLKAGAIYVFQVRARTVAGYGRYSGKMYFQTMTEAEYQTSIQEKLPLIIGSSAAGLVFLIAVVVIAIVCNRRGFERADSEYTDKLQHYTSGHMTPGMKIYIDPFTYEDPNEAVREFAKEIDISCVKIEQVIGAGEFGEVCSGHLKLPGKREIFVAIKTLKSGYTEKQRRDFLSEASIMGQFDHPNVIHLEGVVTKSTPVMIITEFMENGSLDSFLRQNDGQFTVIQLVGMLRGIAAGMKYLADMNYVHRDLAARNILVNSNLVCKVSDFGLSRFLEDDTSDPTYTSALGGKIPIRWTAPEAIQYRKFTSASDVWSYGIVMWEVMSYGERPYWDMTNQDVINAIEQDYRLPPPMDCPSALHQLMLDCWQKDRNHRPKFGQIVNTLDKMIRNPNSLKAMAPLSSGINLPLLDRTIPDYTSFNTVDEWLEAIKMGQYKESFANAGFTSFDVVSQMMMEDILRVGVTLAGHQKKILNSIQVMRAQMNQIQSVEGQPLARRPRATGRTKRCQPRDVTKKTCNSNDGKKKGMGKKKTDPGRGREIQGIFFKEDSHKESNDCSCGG
# [3] = target: T2, Ephrin type-B receptor 2 (Homo sapiens); conditions: at 10 µM
# [4] = target: T3, Ephrin type-B receptor 3 (Homo sapiens) (UniProt P54753); conditions: at 1 µM
# T3 sequence (whole entry): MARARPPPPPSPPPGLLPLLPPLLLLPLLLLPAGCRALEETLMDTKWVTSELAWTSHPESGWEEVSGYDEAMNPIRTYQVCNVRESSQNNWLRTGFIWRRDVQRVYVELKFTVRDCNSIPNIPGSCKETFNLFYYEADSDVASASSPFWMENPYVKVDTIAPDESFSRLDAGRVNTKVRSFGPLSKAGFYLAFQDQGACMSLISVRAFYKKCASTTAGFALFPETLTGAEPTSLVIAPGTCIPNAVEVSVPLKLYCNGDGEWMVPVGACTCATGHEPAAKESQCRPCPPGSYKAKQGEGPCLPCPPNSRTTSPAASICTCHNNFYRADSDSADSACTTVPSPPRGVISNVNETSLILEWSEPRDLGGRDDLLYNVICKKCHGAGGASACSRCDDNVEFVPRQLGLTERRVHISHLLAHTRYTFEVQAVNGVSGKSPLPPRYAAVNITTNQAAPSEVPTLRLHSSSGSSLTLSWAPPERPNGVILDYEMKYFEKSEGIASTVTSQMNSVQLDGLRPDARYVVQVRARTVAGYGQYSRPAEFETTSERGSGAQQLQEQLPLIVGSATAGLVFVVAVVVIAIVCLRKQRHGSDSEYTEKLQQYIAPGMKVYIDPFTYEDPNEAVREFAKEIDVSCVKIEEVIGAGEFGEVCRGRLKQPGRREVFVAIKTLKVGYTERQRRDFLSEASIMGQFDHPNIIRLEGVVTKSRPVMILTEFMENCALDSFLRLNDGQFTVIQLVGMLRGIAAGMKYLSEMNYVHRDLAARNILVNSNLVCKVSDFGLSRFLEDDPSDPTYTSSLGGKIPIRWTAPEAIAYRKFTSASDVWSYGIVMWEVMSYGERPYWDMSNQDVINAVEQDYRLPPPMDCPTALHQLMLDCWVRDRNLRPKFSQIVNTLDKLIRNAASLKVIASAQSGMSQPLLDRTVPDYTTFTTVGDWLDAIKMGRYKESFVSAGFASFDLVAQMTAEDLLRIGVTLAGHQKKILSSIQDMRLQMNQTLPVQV
# [5] = target: T3, Ephrin type-B receptor 3 (Homo sapiens); conditions: at 10 µM
# [6] = target: T4, Ephrin type-B receptor 4 (Homo sapiens) (UniProt P54760); conditions: at 1 µM
# T4 sequence (whole entry): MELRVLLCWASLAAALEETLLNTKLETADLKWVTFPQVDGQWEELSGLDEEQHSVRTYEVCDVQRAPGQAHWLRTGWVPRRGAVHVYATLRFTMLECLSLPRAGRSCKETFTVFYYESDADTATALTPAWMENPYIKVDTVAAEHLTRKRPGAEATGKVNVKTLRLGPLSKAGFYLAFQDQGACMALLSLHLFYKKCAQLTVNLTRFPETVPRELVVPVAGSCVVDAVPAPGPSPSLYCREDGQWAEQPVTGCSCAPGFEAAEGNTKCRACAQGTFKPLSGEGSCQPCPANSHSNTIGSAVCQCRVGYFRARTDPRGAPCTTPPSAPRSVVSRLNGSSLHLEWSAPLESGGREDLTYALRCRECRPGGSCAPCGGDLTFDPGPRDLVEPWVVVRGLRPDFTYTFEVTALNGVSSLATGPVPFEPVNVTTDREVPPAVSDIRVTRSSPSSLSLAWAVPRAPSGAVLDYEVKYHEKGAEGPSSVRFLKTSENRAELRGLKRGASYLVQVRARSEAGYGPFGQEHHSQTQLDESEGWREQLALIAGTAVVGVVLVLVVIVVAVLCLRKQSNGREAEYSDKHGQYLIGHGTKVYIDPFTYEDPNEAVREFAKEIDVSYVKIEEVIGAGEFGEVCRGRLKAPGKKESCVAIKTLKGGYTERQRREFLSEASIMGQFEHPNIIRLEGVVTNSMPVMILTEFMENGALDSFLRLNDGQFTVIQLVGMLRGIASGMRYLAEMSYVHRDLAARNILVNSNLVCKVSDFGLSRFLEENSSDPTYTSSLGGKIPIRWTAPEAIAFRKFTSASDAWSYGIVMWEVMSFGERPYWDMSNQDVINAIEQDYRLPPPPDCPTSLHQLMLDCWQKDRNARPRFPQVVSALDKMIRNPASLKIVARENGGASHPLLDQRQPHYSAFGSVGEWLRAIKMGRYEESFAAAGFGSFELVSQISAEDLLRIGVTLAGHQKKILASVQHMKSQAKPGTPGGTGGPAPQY
# [7] = target: T4, Ephrin type-B receptor 4 (Homo sapiens); conditions: at 10 µM
# [8] = target: Receptor tyrosine-protein kinase erbB-4 (Homo sapiens) (UniProt Q15303); conditions: at 1 µM
# Sequence of Receptor tyrosine-protein kinase erbB-4 (Homo sapiens) (Q15303 whole entry): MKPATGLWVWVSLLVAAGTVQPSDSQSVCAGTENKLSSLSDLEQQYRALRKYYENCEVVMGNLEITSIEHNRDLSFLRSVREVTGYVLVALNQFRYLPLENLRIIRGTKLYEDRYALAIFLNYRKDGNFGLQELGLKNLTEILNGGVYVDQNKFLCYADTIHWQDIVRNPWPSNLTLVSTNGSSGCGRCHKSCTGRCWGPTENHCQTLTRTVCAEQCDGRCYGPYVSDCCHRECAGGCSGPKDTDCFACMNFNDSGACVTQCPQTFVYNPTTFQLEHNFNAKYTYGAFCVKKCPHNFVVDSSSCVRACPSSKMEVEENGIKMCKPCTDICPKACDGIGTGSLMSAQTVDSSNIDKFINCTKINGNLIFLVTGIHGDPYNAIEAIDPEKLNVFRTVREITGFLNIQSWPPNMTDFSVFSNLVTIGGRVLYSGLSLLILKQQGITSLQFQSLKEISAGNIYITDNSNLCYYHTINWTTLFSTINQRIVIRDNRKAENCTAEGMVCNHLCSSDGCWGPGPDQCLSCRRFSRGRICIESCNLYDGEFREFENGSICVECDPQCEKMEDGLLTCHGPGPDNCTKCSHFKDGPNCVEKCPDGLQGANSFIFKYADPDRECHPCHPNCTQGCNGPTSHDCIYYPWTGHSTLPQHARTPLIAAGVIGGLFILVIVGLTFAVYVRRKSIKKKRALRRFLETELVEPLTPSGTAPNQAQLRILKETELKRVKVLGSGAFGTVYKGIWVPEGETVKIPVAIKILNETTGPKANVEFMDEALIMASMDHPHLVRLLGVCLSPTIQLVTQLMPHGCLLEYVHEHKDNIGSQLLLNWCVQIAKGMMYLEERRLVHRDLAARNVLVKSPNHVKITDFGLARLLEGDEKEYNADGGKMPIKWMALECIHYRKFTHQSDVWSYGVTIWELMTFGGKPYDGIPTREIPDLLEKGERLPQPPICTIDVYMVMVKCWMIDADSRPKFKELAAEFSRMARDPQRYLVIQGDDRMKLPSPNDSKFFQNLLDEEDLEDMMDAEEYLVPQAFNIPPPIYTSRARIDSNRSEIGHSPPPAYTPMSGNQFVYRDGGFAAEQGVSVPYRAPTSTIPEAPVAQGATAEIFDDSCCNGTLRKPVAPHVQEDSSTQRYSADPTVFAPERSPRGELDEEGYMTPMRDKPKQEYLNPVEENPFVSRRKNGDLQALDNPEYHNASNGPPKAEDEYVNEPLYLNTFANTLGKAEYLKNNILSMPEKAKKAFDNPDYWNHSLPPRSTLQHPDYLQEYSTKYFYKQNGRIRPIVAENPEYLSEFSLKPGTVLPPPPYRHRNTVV
# [9] = target: Receptor tyrosine-protein kinase erbB-4 (Homo sapiens) (UniProt Q15303); conditions: at 10 µM
# [10] = target: Focal adhesion kinase 1 (Homo sapiens) (UniProt Q05397); conditions: at 1 µM
# Sequence of Focal adhesion kinase 1 (Homo sapiens) (Q05397 2-1052 limits assumed): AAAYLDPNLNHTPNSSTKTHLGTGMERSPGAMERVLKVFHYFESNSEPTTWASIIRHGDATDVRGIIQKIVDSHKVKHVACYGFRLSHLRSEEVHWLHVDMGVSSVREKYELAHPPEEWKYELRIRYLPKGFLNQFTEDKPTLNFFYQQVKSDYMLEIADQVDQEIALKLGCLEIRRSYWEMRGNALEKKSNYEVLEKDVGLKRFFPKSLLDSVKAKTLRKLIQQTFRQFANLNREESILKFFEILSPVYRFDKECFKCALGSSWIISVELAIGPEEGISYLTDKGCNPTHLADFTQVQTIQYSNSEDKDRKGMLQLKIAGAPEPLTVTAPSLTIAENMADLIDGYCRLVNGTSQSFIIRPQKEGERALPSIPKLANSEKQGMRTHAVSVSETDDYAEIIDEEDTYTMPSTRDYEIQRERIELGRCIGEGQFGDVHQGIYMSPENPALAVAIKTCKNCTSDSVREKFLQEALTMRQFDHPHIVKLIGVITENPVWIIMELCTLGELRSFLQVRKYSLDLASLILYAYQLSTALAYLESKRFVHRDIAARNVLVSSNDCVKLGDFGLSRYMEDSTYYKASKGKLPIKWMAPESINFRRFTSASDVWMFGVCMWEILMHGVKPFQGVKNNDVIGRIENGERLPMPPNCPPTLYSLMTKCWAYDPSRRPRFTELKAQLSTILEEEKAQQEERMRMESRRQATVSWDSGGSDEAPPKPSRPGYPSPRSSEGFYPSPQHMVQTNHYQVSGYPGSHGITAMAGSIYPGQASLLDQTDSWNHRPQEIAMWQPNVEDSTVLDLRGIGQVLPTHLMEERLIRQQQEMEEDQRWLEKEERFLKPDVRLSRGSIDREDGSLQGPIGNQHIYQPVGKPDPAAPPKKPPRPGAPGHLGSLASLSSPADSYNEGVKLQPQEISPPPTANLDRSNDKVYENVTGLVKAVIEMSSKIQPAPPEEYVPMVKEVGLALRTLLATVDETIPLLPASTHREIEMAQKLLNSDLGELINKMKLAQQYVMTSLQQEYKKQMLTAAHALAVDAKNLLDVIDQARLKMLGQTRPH
smiles,measurement,setting,value
Oc1ccc(-c2nc(-c3ccc(F)cc3)c(-c3ccncc3)[nH]2)cc1,residual activity,[1],53%
same,residual activity,[2],94%
same,residual activity,[3],43%
same,residual activity,[4],95% (inactive)
same,residual activity,[5],117%
same,residual activity,[6],103%
same,residual activity,[7],41%
same,residual activity,[8],114%
same,residual activity,[9],72%
same,residual activity,[10],117%
